Active and inactive are the calls of the source. Unless noted, the rule behind the calls is not given here.
Assays:
[1] = HepG2 liver cancer cell viability effects, profiling panel, resazurin fluorescence, 24 h, PK04 Diversity Set (AID 1172); settings: higher = more signal; note: test concentration not given here
[2] = basal S. cerevisiae growth modulation, no modifier, primary screen, OD600, strain BY4716, 24 h, basal condition (AID 1173); settings: OD600, 24 h, higher = more signal, called active from +8 up or from −8 down
[3] = MM1S myeloma cell viability, profiling panel, resazurin fluorescence, basal, 24 h, PK04 Diversity Set (AID 1174); settings: higher = more signal, called active from +8 up or from −8 down;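 note: MM1S multiple myeloma cell line; test concentration not given here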
[4] = target: Dihydroorotate dehydrogenase (quinone), mitochondrial (Plasmodium falciparum (isolate 3D7)) (UniProt Q08210); assay: PfDHODH enzyme inhibitors, primary screen, biochemical, C-terminal His tag, absorbance 600 nm (AID 1175); settings: DCIP absorbance 600 nm, higher = more signal, called active from +8 up or from −8 down;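 note: recombinant parasite enzyme with a five histidine tag at its C terminus; test concentration not given here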
[5] = P. aeruginosa biofilm formation inhibitors, primary screen, strain PAO1, LB-PBS medium, absorbance 600 nm (AID 1176); note: test concentration not given here; settings: P. aeruginosa PAO1 growth/biofilm, A600, 12 h; higher = more signal
[6] = S. cerevisiae RM11-1a growth modifiers, primary screen, strain RM11-1a, OD600, basal, 24 h (AID 1177); settings: OD600, 24 h, higher = more signal, called active from +8 up or from −8 down;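 note: cultures grown under basal conditions with no added stressor; test concentration not given here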
[7] = E. coli acrAB mutant growth effects, primary screen, E. coli filamentation inducers, strain DRC39, OD650, 24 h (AID 1178); settings: higher = more signal, called active from +8 up or from −8 down;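 note: growth measured as culture turbidity by optical density at 650 nm; test concentration not given here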
[8] = E. coli acrAB mutant growth effects, primary screen, E. coli filamentation inducers, strain DRC39, OD650, 48 h (AID 1179);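 note: screen aims at cell division blockers that make cells filament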; settings: E. coli DRC39 delta-acrAB growth, higher = more signal, called active from +8 up or from −8 down
[9] = RPMI8226 myeloma cell viability, profiling panel, resazurin fluorescence, basal, 24 h, PK04 Diversity Set (AID 1180); settings: higher = more signal;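 note: RPMI8826 multiple myeloma cell line at 5000 cells per well; test concentration not given here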
[10] = target: E3 ubiquitin-protein ligase XIAP (Homo sapiens) (UniProt P98170); assay: XIAP binders, primary screen, biophysical, small-molecule microarray, fluorescence 635 nm (AID 1181); settings: small-molecule microarray binding, higher = more signal;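 note: score merges 667 nm emission and signal to noise over triplicate slides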
Sequence of E3 ubiquitin-protein ligase XIAP (Homo sapiens) (P98170 whole entry, looked up): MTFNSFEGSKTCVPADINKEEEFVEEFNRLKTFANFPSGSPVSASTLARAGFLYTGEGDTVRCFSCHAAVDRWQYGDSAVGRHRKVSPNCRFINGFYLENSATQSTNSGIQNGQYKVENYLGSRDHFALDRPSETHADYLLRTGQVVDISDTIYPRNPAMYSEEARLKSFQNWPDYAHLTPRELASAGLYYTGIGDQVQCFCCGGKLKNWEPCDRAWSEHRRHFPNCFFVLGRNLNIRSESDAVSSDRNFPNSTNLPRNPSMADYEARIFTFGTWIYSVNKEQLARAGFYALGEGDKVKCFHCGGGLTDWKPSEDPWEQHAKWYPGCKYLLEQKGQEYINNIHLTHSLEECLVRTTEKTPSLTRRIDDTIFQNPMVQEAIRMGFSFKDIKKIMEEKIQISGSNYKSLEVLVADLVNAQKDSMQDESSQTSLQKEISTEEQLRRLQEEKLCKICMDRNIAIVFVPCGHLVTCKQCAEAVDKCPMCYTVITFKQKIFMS

Sequence of Dihydroorotate dehydrogenase (quinone), mitochondrial (Plasmodium falciparum (isolate 3D7)) (Q08210 whole entry, looked up): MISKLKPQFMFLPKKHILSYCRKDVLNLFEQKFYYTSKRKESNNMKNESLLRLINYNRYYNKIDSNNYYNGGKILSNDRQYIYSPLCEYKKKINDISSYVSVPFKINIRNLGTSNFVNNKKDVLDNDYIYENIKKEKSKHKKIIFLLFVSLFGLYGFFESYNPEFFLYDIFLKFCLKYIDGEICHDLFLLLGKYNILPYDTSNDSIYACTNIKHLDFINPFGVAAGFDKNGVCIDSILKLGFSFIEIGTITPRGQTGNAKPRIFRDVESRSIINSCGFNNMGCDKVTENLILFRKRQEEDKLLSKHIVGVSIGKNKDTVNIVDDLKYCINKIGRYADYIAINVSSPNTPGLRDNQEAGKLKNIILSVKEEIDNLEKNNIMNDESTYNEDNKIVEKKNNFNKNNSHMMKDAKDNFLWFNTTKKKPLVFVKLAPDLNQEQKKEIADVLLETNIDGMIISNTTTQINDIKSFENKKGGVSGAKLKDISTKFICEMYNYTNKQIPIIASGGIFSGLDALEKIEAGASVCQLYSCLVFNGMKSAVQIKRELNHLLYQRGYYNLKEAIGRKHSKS

| Structure (SMILES) | z-score [1] | z-score [2] | z-score [3] | composite z-score [4] | z-score [5] | z-score [6] | z-score [7] | z-score [8] | z-score [9] | composite z-score [10] |
| --- | --- | --- | --- | --- | --- | --- | --- | --- | --- | --- |
| C=CC(COC(C)=O)NS(=O)(=O)c1ccc(Br)cc1 (stereo not given) | -0.233 | -2.68 (inactive) | 0.364 (inactive) | -0.287 (inactive) | 0.212 (inactive) | -0.406 (inactive) | -0.909 (inactive) | -1.05 (inactive) | 0.404 | -0.338 |
| O=C1OCCC=C[C@H]2OC34C=CCN(c5ccc6ccccc6c5)C(=O)[C@H]3N(CCCCCO)C(=O)[C@@H]4C12 (stereo not given in full) | 1.32 | -0.805 (inactive) | 0.835 (inactive) | -0.556 (inactive) | 0.357 (inactive) | -0.403 (inactive) | 1.61 (inactive) | 1.74 (inactive) | 1.28 | -0.174 |
| COc1c(C)cc(-c2cc3c(c(-c4ccc(Oc5ccccc5)cc4)n2)[Si](C(C)C)(C(C)C)OC3)cc1C | -0.566 | 2.09 (inactive) | -0.391 (inactive) | 0.567 (inactive) | 1.18 (inactive) | 1.19 (inactive) | -0.227 (inactive) | -0.707 (inactive) | -0.155 | -0.187 |
| CCOC(=O)C1=CCC(c2ccc([N+](=O)[O-])cc2)N(S(=O)(=O)c2ccc(C)cc2)C1 (stereo not given) | 0.291 | 2.15 (inactive) | -1.1 (inactive) | 0.774 (inactive) | -0.116 (inactive) | 2.42 (inactive) | -0.627 (inactive) | -0.418 (inactive) | -1.5 | -0.0513 |
| CC(C)N1C(=O)c2ccccc2[C@@H](C(=O)NCCCN(C)C)[C@@H]1c1ccc(CO)cc1 | -0.456 | -0.725 (inactive) | -0.0365 (inactive) | 0.465 (inactive) | -0.273 (inactive) | 0.625 (inactive) | -0.315 (inactive) | -0.621 (inactive) | 0.764 | 0.013 |
| CCCC[C@H]1OB(O)C[C@H]2C1=C(C)C[C@H]1C(=O)N(Cc3ccccc3)C(=O)[C@H]12 | 0.589 | -5.14 (inactive) | 0.355 (inactive) | -0.231 (inactive) | 0.0481 (inactive) | -0.621 (inactive) | 1.68 (inactive) | 0.452 (inactive) | 0.156 | -0.0627 |
| O=C1C[C@]2(c3ccc([N+](=O)[O-])cc3)C(=O)N(CC(F)(F)F)c3cc(CO)ccc3[C@H]2N1CC12CC3CC(CC(C3)C1)C2 | 0.961 | 0.695 (inactive) | -1.2 (inactive) | -3.73 (inactive) | 0.503 (inactive) | -0.319 (inactive) | 0.973 (inactive) | 0.672 (inactive) | -0.157 | -0.222 |
| O=c1cccc(C=Cc2ccccc2)o1 | 0.266 | -2.09 (inactive) | 0.835 (inactive) | 0.0681 (inactive) | -0.212 (inactive) | -0.0064 (inactive) | -0.131 (inactive) | 0.761 (inactive) | -0.0628 | -0.248 |
| C=C(COC)/C(=C/C[C@H](OC(=O)c1ccncc1)c1cccc(OCCO)c1)c1cc(C(=O)OC)ccc1OC | 0.13 | -0.0964 (inactive) | 0.544 (inactive) | -2.67 (inactive) | -0.21 (inactive) | -0.42 (inactive) | 0.629 (inactive) | 0.237 (inactive) | 0.406 | -0.102 |
| COC(=O)[C@]1(Cc2ccccc2N=[N+]=[N-])N=C(c2ccc(OCCCO)cc2)O[C@@H]1c1ccccc1N=[N+]=[N-] | -3.41 | -0.569 (inactive) | -6.71 (inactive) | 0.519 (inactive) | 0.755 (inactive) | -0.0599 (inactive) | 0.2 (inactive) | -0.54 (inactive) | -7 | 0.165 |
| COc1ccc([Si](C)(C)[C@@H]2[C@@H](CC(=O)N3CCC[C@H]3CO)O[C@]3(C(=O)N(C)c4c(Br)cc(C)cc43)[C@H]2C)cc1 | 0.27 | -1.62 (inactive) | 0.62 (inactive) | -1.88 (inactive) | 0.331 (inactive) | -1 (inactive) | 0.233 (inactive) | 0.0205 (inactive) | -0.128 | 0.287 |
| CC(C)c1ccc(NN2C(C(O)c3c(F)cccc3Cl)C=CC3C(=O)N(c4ccccc4)C(=O)C32)cc1 (stereo not given) | -1.59 | -0.134 (inactive) | -1.35 (inactive) | 1.36 (inactive) | 0.807 (inactive) | 1.5 (inactive) | -0.576 (inactive) | -0.895 (inactive) | -1.42 | -0.132 |
| CC(C)(C)N1CC=CC23O[C@@H]4/C=C\CCCOC(=O)C4[C@H]2C(=O)N(CCO)[C@@H]3C1=O (stereo not given in full) | -0.636 | 0.0998 (inactive) | -0.0023 (inactive) | -0.252 (inactive) | 0.18 (inactive) | 0.338 (inactive) | -0.599 (inactive) | -0.814 (inactive) | -0.053 | -0.142 |
